# Calls of active or inactive are those of the source. How the source made its calls: active means hit-call score of the fitted dose curve at least 0.9, where 1 is the maximum; inactive means score below 0.9.
# Test: ATG_GLI_CIS: Attagene CIS-FACTORIAL HepG2 Assay for human Zinc Finger Protein GLI1 (AID 2282945)
# Details: HepG2, Attagene cis-factorial reporter mRNA, GLI element; actives raise or lower the signal
# Protocol: ATG_CIS is a cell-based, multiplexed-readout assay that uses HepG2, a human liver cell line, with measurements taken at 24 hours after chemical dosing in a 24-well plate.ATG_GLI_CIS is one of 52 assay component(s) measured or calculated from the ATG_CIS assay. It is designed to make measurements of mRNA induction, a form of inducible reporter, as detected with fluorescence intensity signals by Reverse transcription polymerase chain reaction (RT-PCR) and Capillary electrophoresis technology.Data from the assay component ATG_GLI_CIS was analyzed into 1 assay endpoint. This assay endpoint, ATG_GLI_CIS, was analyzed with bidirectional fitting relative to DMSO as the negative control and baseline of activity. Using a type of inducible reporter, measures of mRNA for gain or loss-of-signal activity can be used to understand the reporter gene at the transcription factor-level as they relate to the gene GLI1. Furthermore, this assay endpoint can be referred to as a primary readout, because this assay has produced multiple assay endpoints where this one serves a reporter gene function. To generalize the intended target to other relatable targets, this assay endpoint is annotated to the dna binding intended target family, where the subfamily is zinc finger.
# Human liver HepG2 cells are transiently transfected with multiple reporter transcription units (MRTUs) in 6-well plates using FuGene 6 reagent (Roche; 3 ml FuGene/1 mg DNA). The MRTU constructs are regulated by a cis-regulating element (promoter). […] A major difference between the CIS and TRANS system is that in CIS activities of endogenous TFs are measured, whereas the TRANS assay evaluates changes in activities of exogenous, chimeric NR-Gal4 proteins. […] At the end of 24 hour incubation, total RNA was isolated using TriZol reagent (Invitrogen). The isolated RNA is then reverse-transcribed using oligo(dT) primer and Mo-MLV reverse transcriptase (Invitrogen) with DNAse I (Ambion) treatment for 30 min. The one-tenth of the produced cDNA was amplified by PCR using Taq DNA polymerase (Invitrogen) and two reporter sequence-specific primers. The PCR products were fluorescently labeled by primer extension with 6-arboxyfluorescein (6-FAM) 5'-labeled reporter sequence-specific primer (2 min at 95 C, 20 s at 68 C and 10 min at 72 C) and these products were digested with 5U of HpaI (New England Biolabs) for 2h at 37 C. The fragments were purified using Qiaquick PCR columns (Qiagen), analyzed on an ABI 3130xL genetic analyzer (Applied Biosystems) with peak positions identified by using a set of X-rhodamine (ROX)-labeled MapMarker1000 molecular weight standards (BioVentures). The raw capillary electrophoresis data was processed using Attagraph software (Attagene).
row,SMILES,outcome
1,O=C(O)Cc1ccccc1,inactive
2,O=P(O)(O)CN(CP(=O)(O)O)CP(=O)(O)O,inactive
3,CNC,inactive
4,Cc1cc(Cl)ccc1O[C@H](C)C(=O)O,inactive
5,Nc1ccc(Cl)cc1C(=O)c1ccccc1,inactive
6,C[C@]12CCC(=O)C[C@@H]1CC[C@@H]1[C@@H]2CC[C@]2(C)[C@@H](O)CC[C@@H]12,inactive
7,CCC(=O)C(CC(C)N(C)C)(c1ccccc1)c1ccccc1 (stereo not given),inactive
8,N#CCCO,inactive
9,O=C(Cl)c1ccc(Cl)cc1,inactive
10,Cc1cc(=O)[nH]o1,inactive
11,COP(=S)(OC)Oc1ccc(Sc2ccc(OP(=S)(OC)OC)cc2)cc1,inactive
12,c1cc[c]([Hg][c]2ccccc2)cc1,inactive
13,Cn1sc(Cl)cc1=O,inactive
14,Fc1ccc(C2(Cn3cncn3)OC2c2ccccc2Cl)cc1 (stereo not given),inactive
15,Nc1cccc(Cl)c1,inactive
16,O=CC=O,inactive
17,COc1ccccc1OC,inactive
18,CC(=O)C(Cl)C(=O)N(C)C (stereo not given),inactive
19,N#CCc1ccc(Cl)cc1,inactive
20,CCC[CH2][Sn]([CH2]CCC)([CH2]CCC)[O]C(=O)c1ccccc1,inactive

row,SMILES,outcome
1,CC(C)(c1ccc(OCC2CO2)cc1)c1ccc(OCC2CO2)cc1 (stereo not given),inactive
2,C[C@]12CC[C@H](O)CC1=CC[C@@H]1[C@@H]2CC[C@]2(C)C(=O)CC[C@@H]12,inactive
3,CCOP(=S)(OCC)SCCS(=O)(=O)CC,inactive
4,ClC1(Cl)C2(Cl)C3(Cl)C4(Cl)C(Cl)(Cl)C5(Cl)C3(Cl)C1(Cl)C5(Cl)C24Cl (stereo not given),inactive
5,COc1ccc(OC)c(C=O)c1,inactive
6,CCOC(=O)Nc1cccc(OC(=O)Nc2ccccc2)c1,inactive
7,Nc1ccc(N=Nc2ccc(-c3ccc(N=Nc4c(S(=O)(=O)O)cc5cc(S(=O)(=O)O)c(N=Nc6ccccc6)c(O)c5c4N)cc3)cc2)c(N)c1,inactive
8,CC(=O)C=C(C)C,inactive
9,C=C(C)C(=O)[O][Sn]([CH2]CCC)([CH2]CCC)[CH2]CCC,inactive
10,C1CCC(NC2CCCCC2)CC1,inactive
11,CC(C)c1cccc(C(C)C)c1O,inactive
12,CCOP(=S)(OCC)SCSP(=S)(OCC)OCC,inactive
13,O=[N+]([O-])c1c(Cl)c(Cl)cc(Cl)c1Cl,inactive
14,O=C(OC1CCCCC1)c1ccccc1C(=O)OC1CCCCC1,inactive
15,CCN1CCC2(CC1)COc1cc3c(cc12)N(C(=O)c1ccc(-c2ccc(-c4nnc(C)o4)cc2C)cc1)CC3,inactive
16,BrCCBr,inactive
17,CC(=O)[O][Hg][c]1ccccc1,inactive
18,COc1cc2c(cc1OC)[C@@]13CCN4CC5=CCO[C@H]6CC(=O)N2[C@H]1[C@H]6[C@H]5C[C@H]43,inactive
19,CC(C#N)CCC#N (stereo not given),inactive
20,CC1CN1P(=O)(N1CC1C)N1CC1C (stereo not given),inactive
